Most compounds without a hit are left out; they make up all but 2.2% or so of the library.
HTR5A ag = activates human HTR5A in OPRM1-OPRD1 agonist counter-screen. P47898. HTR5A agonist assay, luminescence, cell-based. 0.61% of 340,000 active. activation, % at 9.3 µM; in the data active = activation mostly above about 9.5%, no sharp cut-off; inactive = mostly below about 7.6%;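 note: 0% = cells with vehicle only and 100% = reference agonist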
MOR-DOR inv ag = inverse agonists of human mu-delta opioid receptor heterodimerization; cell-based MOR-DOR heterodimer luminescence, inverse agonism; 0.21% of 340,000 active; inhibition, % at 9.3 µM; in the data active = inhibition above about 22%, passing the limit was not always enough;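 note: 0% = cells with DMSO and 100% = wells without cells with DMSO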
HGIII-sPLA2 inh = Blocks human group III sPLA2 activity; Q9NZ20; QFRET BODIPY PC-A2 liposome hydrolysis, fluorescence; inhibition, % at 12.2 µM; 0.56% of 370,000 active;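 active = inhibition above mean plus 3 SD of compounds lying within the high and low control bounds, cut at about 19% in these data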;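 note: 0% = median of test compound wells and 100% = no enzyme DMSO wells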
Target sequence (Q9NZ20 whole entry, looked up): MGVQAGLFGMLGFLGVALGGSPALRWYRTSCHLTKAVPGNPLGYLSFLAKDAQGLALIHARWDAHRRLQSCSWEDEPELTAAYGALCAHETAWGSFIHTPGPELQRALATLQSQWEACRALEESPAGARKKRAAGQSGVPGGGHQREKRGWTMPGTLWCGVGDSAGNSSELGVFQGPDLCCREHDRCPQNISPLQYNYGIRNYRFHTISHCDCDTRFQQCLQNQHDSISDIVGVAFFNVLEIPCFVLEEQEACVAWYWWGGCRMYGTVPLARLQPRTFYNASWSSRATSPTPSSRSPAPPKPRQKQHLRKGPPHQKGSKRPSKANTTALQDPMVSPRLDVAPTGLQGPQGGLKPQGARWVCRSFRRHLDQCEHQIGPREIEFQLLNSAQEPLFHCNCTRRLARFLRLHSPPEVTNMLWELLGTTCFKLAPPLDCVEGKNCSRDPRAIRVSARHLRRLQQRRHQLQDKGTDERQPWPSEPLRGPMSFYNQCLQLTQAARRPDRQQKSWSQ
MOR-DOR ag = agonists of human mu-delta opioid receptor heterodimerization; P35372+P41143; cells, OPRM1-OPRD1 heterodimerization, luminescence; activation, % at 9.3 µM; 0.3% of 340,000 active; AID 504326; in the data active = activation above about 18%;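 note: 0% = vehicle-treated cells and 100% = reference agonist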
HTR2A ag = activates the mouse 5-HT2A serotonin receptor. P35363. CHO-K1 mHTR2A beta-arrestin complementation, luminescence; percent of 30 µM serotonin response. activation, % at 7.6 µM. 0.66% of 360,000 active;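 active = activation above a run cutoff, the mean activation of all tested compounds plus 3 SD, cut at about 14% in these data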;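 note: 0% = plate median of compound wells and 100% = 30 µM serotonin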
HTR5A inv ctr = inverse agonist of human HTR5A in OPRM1-OPRD1 counter-screen | HTR5A cell line, luminescence, inverse agonism | inhibition, % at 9.3 µM | 0.083% of 340,000 active; in the data active = inhibition mostly above about 23%, no sharp cut-off; inactive = mostly below about 18%;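 note: 0% = cells with DMSO and 100% = no-cell wells with DMSO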
* = called active by the depositor; . = no result given.

SMILES	HTR5A ag	MOR-DOR inv ag	HGIII-sPLA2 inh	MOR-DOR ag	HTR2A ag	HTR5A inv ctr
C=CCN1[C@H](Cc2ccccc2)COc2cc(N3CCSCC3)ccc2S1(=O)=O	.	.	-1.0	.	.	.
COC(=O)N/N=C/c1cc(N=Nc2ccccc2Cl)ccc1O	-8.3	11.2	-1.7	-2.2	-6.2	24.8
O=C(OCC#CCSc1nnc(-c2cccc3ccccc23)o1)C1CCC1	.	.	-5.1	.	.	.
CC(=O)N1CCc2c1cccc2S(=O)(=O)NC(CC(C)C)C(=O)Nc1ccc(Cl)c(Cl)c1 (stereo unspecified)	.	.	-28.1	.	.	.
CCC(=O)N1CCc2cc(S(=O)(=O)NCCC(=O)NCc3ccccc3OC)ccc21	11.2*	8.8	-1.9	-1.7	3.5	-5.0
CCOC(=O)/C(C#N)=C/c1c(N2CCN(c3cccc(Cl)c3)CC2)nc2c(C)cccn2c1=O	3.0	8.5	-0.2	-1.8	-0.2	-11.8
O=C(Cn1cc([N+](=O)[O-])cn1)N1CCc2ccccc21	-2.3	12.3	8.9	-2.7	16.2*	11.2
O=C(NNC(=S)Nc1ccccc1)Nc1ccccc1	-8.2	34.6*	4.8	-6.0	-1.9	23.4*
COc1cc(C(=O)NC(=S)Nc2cccc3nc(C)ccc23)cc(OC)c1OC	30.0*	-134.6	6.5	26.5*	-0.1	-58.6
CCCCCCC(=O)NC1CCCCN(Cc2ccc(C)cc2)C1=O (stereo unspecified)	.	.	0.2	.	.	.
CCc1ccc(CN2CCC(Oc3ccc(C(=O)N4CCCC4)cc3)CC2)cc1	1.0	16.3	-1.8	-5.0	-5.5	5.3
Cc1cc(C(=O)CSc2nnc(-c3ccccc3)o2)c(C)n1CC1COc2ccccc2O1 (stereo unspecified)	1.6	13.5	3.8	-2.4	5.3	-4.2
O=C(Nc1ccc(Cl)cc1)c1cc2c(cc1O)[nH]c1ccccc12	14.0*	-28.0	-36.8	6.0	9.5	-49.7
CCN(CC)CCCN(Cc1cc2cc3c(cc2[nH]c1=O)OCO3)C(=S)NC	10.8*	-4.8	3.4	1.0	7.0	-40.2
O=C(COC(=O)c1ccncc1)Nc1ccccc1	11.8*	2.5	0.4	-0.5	4.4	-4.4
CCOC(=O)c1ccc(N=c2sc(C(=O)OC)cc(=O)n2Cc2ccco2)cc1	13.8*	-2.7	-3.6	0.5	0.2	-2.6
COC(=O)C1CN(Cc2ccccc2)CCS(=O)(=O)N1Cc1cn(Cc2cccc(Cl)c2)nn1 (stereo unspecified)	.	.	-1.6	.	.	.
O=C(c1ccc2c(c1)OCO2)C1CCCN(Cc2ccccc2OC(F)F)C1 (stereo unspecified)	12.5*	-44.7	3.4	8.3	-10.6	-3.4
COc1ccccc1NC(=S)N(Cc1ccccc1)Cc1cccs1	9.3*	-2.3	0.8	0.4	3.4	11.5
CCOc1cc(/C=C2\C(=N)N3N=C(S(=O)(=O)CC)SC3=NC2=O)ccc1OC(=O)c1ccco1	-1.3	8.6	-14.4	-1.7	-4.8	4.7
Clc1ccccc1/C=N/NC1=Nc2cccc3cccc1c23	11.9*	-76.6	-0.5	11.3	-1.0	-14.7
CCOC(=O)c1c(NC(=O)CN2CCCCC2)sc(CN(C)C)c1-c1ccccc1	8.1*	8.2	-4.0	-1.4	6.2	-20.9
COc1ccc(OCC(O)CNC(C)c2ccccc2)cc1 (stereo unspecified)	2.6	1.1	-1.5	-0.2	-2.0	-9.8
COc1ccc(N2CCN(CCNS(=O)(=O)c3c(C(C)C)cc(C(C)C)cc3C(C)C)CC2)cc1	.	.	-16.9	.	.	.
CCOC(=O)c1cnc(Cc2ccccc2)[nH]c1=O	-1.5	12.7	2.8	-2.7	-2.6	5.6
C=CCN(C)CC#Cc1ccc(OC)cc1	.	.	17.2	.	.	.
O=C(CCC(=O)Nc1ccccc1Cl)N/N=C/c1c[nH]c2ccccc12	-2.0	6.8	-10.1	-1.3	22.0*	-19.0
C=CCOc1ccccc1CN(C(=O)CCl)c1ccc2c(c1)OCO2	53.1*	-240.1	2.8	45.1*	-0.2	-142.3
CC(C)(C)c1csc(NC(=O)c2cccnc2)n1	-4.8	16.6	8.4	-3.4	-1.4	16.2
